Inconclusive results are not listed. The source made the active and inactive calls. The calls were made as follows: active = hit-call score of the fitted dose curve at least 0.9, where 1 is the maximum; inconclusive = response in the unintended direction; inactive = score below 0.9.
target: Estrogen receptor (Homo sapiens) (UniProt P03372); assay: CCTE_Deisenroth_AIME_384WELL_LUC_Inactive: CCTE's 384-well Estrogen Receptor Transactivation Assay without AIME metabolic competence (ERTA luciferase; metabolism negative), Deisenroth Lab (AID 2284038);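 also: hits raise estrogen receptor luciferase signal so potencies reflect agonists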
Experimental: CCTE_Deisenroth_AIME_384WELL (AIME metabolism assay) is a cell-based, single-readout assay that uses VM7Luc4E2, a human mammary gland/breast cell line, with measurements taken at 24 hour after chemical dosing in a 384-well plate.CCTE_Deisenroth_AIME_384WELL_LUC_Inactive is one of four assay components measured or calculated from the CCTE_Deisenroth_AIME_384WELL assay. It is designed to make measurements of luciferase induction, a form of inducible reporter, as detected with bioluminescence signals by luciferase-coupled ATP quantitation technology.CCTE_Deisenroth_AIME_384WELL_LUC_Inactive is a component of the CCTE_Deisenroth_AIME_384WELL assay that measures the effect of retroftting the VM7Luc ERTA assay with the Alginate Immobolization of Metabolic Enzymes (AIME) metabolism method. AIME is optimized to impart phase I hepatic metabolism using phenobarbital/beta-naphthoflavone induced hepatic S9 from male Sprague Dawley rats. Parent chemicals are incubated for 2 hours in the AIME assay prior to transfer to the VM7Luc ERTA assay plate. […] This endpoint evaluates reporter induction in metabolism negative mode. Using a type of inducible reporter in VM7Luc cells, gain-of-signal activity can be used to understand changes in the reporter gene as they relate to xenobiotic metabolism and the gene ESR1. This assay endpoint, CCTE_Deisenroth_AIME_384WELL_LUC_Inactive, was analyzed in the positive analysis fitting direction relative to 17beta-estradiol as the positive control in the ERTA assay. To generalize the intended target to other relatable targets, this assay endpoint is annotated to the nuclear receptor intended target family, where the subfamily is steroidal.
The AIME procedure consists of a preparative "pre-stamping" step using a barium chloride/poly-L-lysine (PLL) solution followed by "stamping" the lid in alginate-hepatic S9 (metabolism positive) or alginate-water (metabolism negative) to form microspheres. Once stamping is completed, the AIME lids are placed in duplicate microplates (metabolism positive or negative) containing chemical solutions and incubated for two hours to facilitate metabolic reactions. The conditioned medium, containing parent chemical or metabolites, is then transferred to the cell-based VM7Luc Estrogen Receptor Transactivation Assay (ERTA) for 24 hours. A typical experimental design tests a 10-point concentration series (0.002 - 200 uM) for 8 compounds (96-well format)1 or 32 compounds (384-well format)2 in single technical replicate. AIME assay controls include trans-stilbene (bioactivated control) and ethylparaben (bioinactivated control). ERTA assay plate controls include 17-beta estradiol (positive control) and DMSO (solvent control). Experiments typically comprise a minimum of four experimental replicates (n=4).

Sequence of Estrogen receptor (Homo sapiens) (P03372 whole entry, looked up): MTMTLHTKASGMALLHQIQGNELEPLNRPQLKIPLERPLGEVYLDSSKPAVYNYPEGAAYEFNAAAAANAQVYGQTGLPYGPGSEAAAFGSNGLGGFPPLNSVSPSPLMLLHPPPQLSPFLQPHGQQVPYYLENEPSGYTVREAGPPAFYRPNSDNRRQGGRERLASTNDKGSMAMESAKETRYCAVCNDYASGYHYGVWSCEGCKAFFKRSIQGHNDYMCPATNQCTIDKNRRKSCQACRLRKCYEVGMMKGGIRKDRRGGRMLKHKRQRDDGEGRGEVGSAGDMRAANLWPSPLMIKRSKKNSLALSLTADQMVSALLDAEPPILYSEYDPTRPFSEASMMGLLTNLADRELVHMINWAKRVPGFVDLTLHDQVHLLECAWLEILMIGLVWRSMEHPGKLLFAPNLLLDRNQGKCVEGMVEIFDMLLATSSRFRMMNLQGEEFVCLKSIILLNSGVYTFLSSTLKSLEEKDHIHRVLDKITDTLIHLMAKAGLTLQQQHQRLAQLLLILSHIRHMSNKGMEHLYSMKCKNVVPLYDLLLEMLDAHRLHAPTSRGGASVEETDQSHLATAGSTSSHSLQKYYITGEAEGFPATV

SMILES	outcome	AC50
C[N+](C)(C)CC1CO1 (stereo not given)	inactive	–
O=C(Nc1ccccc1)c1ccccc1I	–	23.7 µM (active)
CCCCCOC(=O)c1ccccc1C(=O)OCCCCC	inactive	–
OCCCBr	inactive	–
CNC(=O)Oc1cccc2c1OC(C)(C)C2	–	53.8 µM (active)
O=C(Oc1ccc(Br)cc1)N1CCN2CCC1CC2	inactive	–
[O-][Cl+]O	inactive	–
OCCOCCO	inactive	–
CCOc1cccc(C2(N3CCN(c4ccccc4)CC3)CCC(C)CC2)c1 (stereo not given)	inactive	–
Cc1ccc([N+](=O)[O-])cc1	inactive	–

From PubChem BioAssay (EPA / NIEHS)
